Measurements reported in ChEMBL document CHEMBL3988442, “University of Dundee, Small-Polar-MMV Screening Library” (2021).
Out of some 48,000 compounds screened, about 13,000 (27%) showed an effect of 50% or more. Some of the results follow.

Each compound was assayed on Wolbachia pipientis (assay: Anti-Wolbachia Cell-Based Screen). Conditions: 5 µM.
Format: functional
Set-up: scale not given: in the data most compounds retested in dose-response had high values

Compared with COc1ccccc1CC(=O)N(CCN1CCOCC1)Cc1ccco1, Cc1ccc(F)cc1CC(=O)N(CCN1CCOCC1)Cc1ccco1 is lower in “Percent Effect” value: 0.5032% for the first, -4.12% for the second.

Compared with COc1ccccc1CC(=O)N1CCN(Cc2ccco2)C[C@@H]1C, C[C@@H]1CN(Cc2ccco2)CCN1C(=O)Cc1ccccc1F is lower in “Percent Effect” value: 136.4% for the first, 87.95% for the second.

First: Cc1ccc2c(n1)N(CC1CC1)CCN(Cc1ccco1)C2.O=C(O)C(F)(F)F.O=C(O)C(F)(F)F
Second: O=C(Nc1cccnc1)[C@H]1CN(Cc2ccco2)C[C@H]2OCC[C@@H]12.O=C(O)C(F)(F)F.O=C(O)C(F)(F)F
The “Percent Effect” value of the first is higher: 13.96% for the first, -18.85% for the second.

Compared with O=C(O)C(F)(F)F.O=C1[C@H]2CN(Cc3ccco3)C[C@H]2CN1c1cncnc1, O=C(O)C(F)(F)F.O=C(O)C(F)(F)F.O=C1CO[C@@H]2CN(Cc3cccs3)C[C@H]2N1Cc1ccncc1 is lower in “Percent Effect” value: 5.677% for the first, -4.405% for the second.

Compared with Cc1cccc(C)c1NC(=O)CNC(C)Cc1ccsc1 (stereo unspecified), Cc1cccc(CNC(Cc2ccsc2)c2nccs2)n1 (stereo unspecified) is higher in “Percent Effect” value: -3.648% for the first, 152.6% for the second.

First: Cc1cc(N2CCC(NC(C)Cc3ccsc3)CC2)nc(C)n1 (stereo unspecified)
Second: N#Cc1ccc(NC2CCN(c3ncccn3)CC2)cc1C(F)(F)F
The “Percent Effect” value of the first is higher: 1.122% for the first, -29.96% for the second.

First: Fc1ccccc1CN1CCCC2(CCN(c3ncccn3)C2)C1 (stereo unspecified)
Second: c1cnc(N2CCCC3(CCN(Cc4cccs4)C3)C2)nc1 (stereo unspecified)
The “Percent Effect” value of the first is lower: -4.552% for the first, 109.3% for the second.

First: O=C(O)C(F)(F)F.O=C(O)C(F)(F)F.c1ccc(N2CCC3(COCCN(Cc4cccs4)C3)C2)nc1 (stereo unspecified)
Second: Cc1nc(CN2CCOCC3(CCN(c4ncccn4)C3)C2)cs1.O=C(O)C(F)(F)F.O=C(O)C(F)(F)F (stereo unspecified)
The “Percent Effect” value of the first is higher: 103.3% for the first, -16.84% for the second.

Going from CCC(CC)CN1CCC2(CCCN(c3ncccn3)C2)C1 (stereo unspecified) to CC(C)CN1CCCC2(CCN(c3ccccn3)C2)C1.O=C(O)C(F)(F)F (stereo unspecified), the “Percent Effect” value rises from -25.35% to 0.9995%.

Going from O=C(O)C(F)(F)F.O=C(O)C(F)(F)F.O=C(O)C(F)(F)F.c1ccc(CN2CCCC3(CCN(Cc4cccs4)C3)C2)nc1 (stereo unspecified) to O=C(O)C(F)(F)F.O=C(O)C(F)(F)F.c1ccc(CN2CCCC3(CCN(CC4CCCO4)CC3)C2)nc1 (stereo unspecified), the “Percent Effect” value falls from 118.7% to 98.44%.

Compared with CN(C)C[C@]12COC[C@H]1CN(Cc1ccccn1)C2.O=C(O)C(F)(F)F.O=C(O)C(F)(F)F.O=C(O)C(F)(F)F, O=C(NCc1ccccn1)[C@]12COC[C@H]1CN(Cc1ccsc1)C2.O=C(O)C(F)(F)F.O=C(O)C(F)(F)F is higher in “Percent Effect” value: -16.37% for the first, 103% for the second.

First: O=C(O)C(F)(F)F.O=C(O)C(F)(F)F.O=C1N(c2ccsc2)CCC12CCCN(Cc1ccccn1)C2 (stereo unspecified)
Second: Fc1cnc(N2CCCC3(CCN(Cc4ccsc4)C3)C2)nc1.O=C(O)C(F)(F)F.O=C(O)C(F)(F)F (stereo unspecified)
The “Percent Effect” value of the first is higher: 2.891% for the first, -8.586% for the second.

First: O=C(NCc1ccccn1)[C@]12COC[C@H]1CN(C1CCC1)C2.O=C(O)C(F)(F)F.O=C(O)C(F)(F)F
Second: O=C(O)C(F)(F)F.O=C(O)C(F)(F)F.O=C1CO[C@@H]2CN(CC3CCOCC3)C[C@H]2N1Cc1ccncc1
The “Percent Effect” value of the first is lower: -13.49% for the first, 87.76% for the second.

Compared with O=C(O)C(F)(F)F.c1cnc(N2CCOCC3(CCCN(Cc4cc[nH]n4)C3)C2)nc1 (stereo unspecified), O=C(O)C(F)(F)F.c1ccc(N2CCCC3(CCN(Cc4ccsc4)C3)C2)nc1 (stereo unspecified) is higher in “Percent Effect” value: -14.28% for the first, 92.47% for the second.

Going from c1cc([C@H]2C[C@@H]3CCN(Cc4nccs4)C[C@H]3O2)ncn1 to Cc1cccnc1CN1CCC2(CC(Nc3ccncn3)C2)C1 (stereo unspecified), the “Percent Effect” value rises from -0.9402% to 130.7%.

Going from COCC1CC2(CCNCC2)CN1c1ncccn1 (stereo unspecified) to Fc1cnccc1CN1CCC2(CCNCC2)C1, the “Percent Effect” value falls from -4.112% to -4.399%.

Going from CC(C)N1CCO[C@H]2CN(C(=O)c3ccncc3F)C[C@H]21.O=C(O)C(F)(F)F to CNC(=O)CN1CCO[C@H]2CN(C(=O)c3ccncc3F)C[C@H]21.O=C(O)C(F)(F)F, the “Percent Effect” value rises from -21.77% to -18.06%.

Going from Clc1cncc(N2CCN(Cc3ccon3)CC2)n1 to CCN1CCN(c2cncc(Cl)n2)CC1, the “Percent Effect” value falls from 98.12% to 88.05%.

Going from c1cc(CN2CCN(Cc3ccon3)C3(CCCCC3)C2)no1 to c1cc(CN2CCSC3(CCCCC3)C2)no1, the “Percent Effect” value falls from -15.56% to -28.1%.

Going from CCN1CCN(Cc2csc(C(C)C)n2)CC1 to CCN1CCN(Cc2nc(C)no2)CC1, the “Percent Effect” value rises from -0.2652% to 8.697%.

Going from CC(C)(O)CNc1ccc(C#N)c(C(F)(F)F)c1 to NCC1(c2cccc(C(F)(F)F)c2)CCC1, the “Percent Effect” value rises from 7.337% to 15.34%.

Going from O=C(C1CCC1)N1CCC2(CC1)CNCCO2 to Cl.O=C(C1CC=CC1)N1CCC2(CC1)CNCCO2, the “Percent Effect” value rises from -23.25% to -11.15%.

First: O=C(C1CC(=O)N(c2ccccc2Br)C1)N1CCC2(CC1)OCCO2 (stereo unspecified)
Second: O=C(C1CC=CC1)N1CCC2(CC1)OCCO2
The “Percent Effect” value of the first is lower: -9.549% for the first, 105.5% for the second.

Going from O=C(C1CCN(S(=O)(=O)N2CCCC2)CC1)N1CCC2(CC1)OCCO2 to CS(=O)(=O)N1CCC(C(=O)N2CCC3(CC2)OCCCO3)CC1, the “Percent Effect” value falls from 110.6% to 6.012%.

Going from O=C(C1CCCC1)N1CCC2(CC1)OCCO2 to O=C(C1CCCCC1)N1CCC2(CC1)OCCO2, the “Percent Effect” value rises from -31.13% to 92.72%.

Going from O=C(c1cnn2c1OCCC2)N1CCC2(CC1)OCCO2 to O=C(c1[nH]c2ccc(Cl)cc2c1Cl)N1CCC2(CC1)OCCO2, the “Percent Effect” value falls from -3.54% to -4.336%.

Going from Cn1cc(C2=CCN(CCCOc3ccc(C(N)=O)cc3)CC2)cn1 to Cc1ccccc1-n1cc(C2=CCN(CCN3CCOCC3)CC2)cn1, the “Percent Effect” value falls from -2.558% to -7.999%.

Going from Cn1ccnc1CN1CC2(CCN(Cc3ccncc3)C2)C1 to CN(c1ncccc1C#N)C1CCN(CCc2ccncc2)CC1, the “Percent Effect” value falls from -5.589% to -9.489%.

First: CCN1CCC2(CC1)CC(Nc1ncccn1)CO2 (stereo unspecified)
Second: Cc1cc(NC2CC3(CCN(Cc4ncccc4F)C3)C2)ncn1 (stereo unspecified)
The “Percent Effect” value of the first is lower: -3.551% for the first, 100.5% for the second.

Going from Cc1cccnc1CC(C)NC1Cc2ccccc2C1 (stereo unspecified) to CN(C(=O)Cc1ccn(C)c1)C1CCCN(C2Cc3ccccc3C2)C1 (stereo unspecified), the “Percent Effect” value rises from -26.27% to -11.39%.

Going from COC(=O)CNC(=O)c1cn(Cc2ccccc2F)nn1 to Cc1nc(CC(=O)N2CCN(C(C)c3ccccc3F)CC2)cs1 (stereo unspecified), the “Percent Effect” value falls from 4.551% to -7.662%.

Going from CCCc1nc(N2CCCN3CCC[C@H]3C2)c2cnn(C)c2n1 to Cn1ncc2c(N3CCCN4CCC[C@H]4C3)nc(C(C)(C)C)nc21, the “Percent Effect” value rises from 64.99% to 135.6%.

Going from CCCc1nc(N2CCCC3(CCNC3)C2)c2cnn(C)c2n1 (stereo unspecified) to Cn1ncc2c(N3CCCC4(CCNC4)C3)nc(C(C)(C)C)nc21 (stereo unspecified), the “Percent Effect” value rises from -0.0368% to 8.536%.

Going from CCOCc1nc2c(c(N3CCN4CCCC4C3)n1)CCNCC2 (stereo unspecified) to CC(C)c1nc(N2CCN3CCCC3C2)c2cnn(C)c2n1 (stereo unspecified), the “Percent Effect” value rises from 3.786% to 18.47%.

First: Cc1nc(COC[C@@H]2CC[C@H]3NCC[C@H]3O2)cs1.Cl.Cl
Second: Cc1nc(CC(=O)N2CCCC[C@H](N(C)C)C2)cs1
The “Percent Effect” value of the first is lower: 12.23% for the first, 105.8% for the second.

Compared with Cc1cccc(CC(=O)N2CCCC(N(C)CCCN(C)C)C2)c1 (stereo unspecified), Cc1nc(CC(=O)N2CCCC(N(C)Cc3ccccc3)C2)cs1 (stereo unspecified) is higher in “Percent Effect” value: 81.85% for the first, 124% for the second.

Going from Cc1nc(CC(=O)N(C)C2CCCN(CCc3ccccc3)C2)cs1 (stereo unspecified) to COCC(=O)NC[C@H]1C[C@@H]2CCN1C[C@@H]2CN(C)c1ccccc1, the “Percent Effect” value falls from 10.74% to -6.027%.

Compared with Cc1nc(CN2CCN(C(=O)Cc3cccc(Cl)c3)CC2)no1, CN(C)C(=O)CN1CCN(C(=O)Cc2csc(-c3ncccn3)n2)CC1 is lower in “Percent Effect” value: 6.745% for the first, -5.623% for the second.

First: O=C(Cc1csc(-c2ncccn2)n1)N1CCN2CCCCC2C1 (stereo unspecified)
Second: O=C1CO[C@H]2CN(C3CCOCC3)C[C@H]2N1Cc1ccccn1
The “Percent Effect” value of the first is higher: 6.768% for the first, -4.247% for the second.

Compared with COc1ncccc1CN1CC[C@H]2O[C@@H](c3nnc(C)o3)CC[C@H]21, O=C1CO[C@H]2CN(C3CCOCC3)C[C@H]2N1Cc1ccncc1 is lower in “Percent Effect” value: -10.73% for the first, -21.59% for the second.

Compared with Cc1ccccc1CC(C)NCc1c(C)nn(C)c1N1CCOCC1.Cl (stereo unspecified), CCCN1CCN(C(=O)c2cnccc2C)[C@H]2CS(=O)(=O)C[C@H]21 is lower in “Percent Effect” value: 6.405% for the first, -10.68% for the second.

Going from CCOC(C)c1noc(CN(C)C(=O)C2C(C)(C)C2(C)C)n1 (stereo unspecified) to CCC[C@]12CN3C[C@](C)(CN(C1)C3c1[nH]c(=O)[nH]c(=O)c1C)C2=O (stereo partly specified), the “Percent Effect” value rises from 12.97% to 118.8%.

First: C[C@H]1C[C@@H]2CCN(CC3CCOCC3)C[C@H]2O1
Second: O=C1CO[C@@H]2CN(C3CCOCC3)C[C@H]2N1Cc1ccncc1
The “Percent Effect” value of the first is lower: -3.08% for the first, 117.1% for the second.

Compared with O=C(O)C(F)(F)F.O=C(O)C(F)(F)F.O=C(O)C(F)(F)F.O=C(O)C(F)(F)F.c1cc(CN2C[C@@H]3OCCN(CCN4CCCC4)[C@@H]3C2)ccn1, NCC1(c2cccc(C(F)(F)F)c2)CCOCC1 is lower in “Percent Effect” value: 0.06106% for the first, -0.8853% for the second.

Compared with Cc1c(C2N3C[C@]4(C)CN2C[C@](C)(C3)C4=O)[nH]c(=O)[nH]c1=O (stereo partly specified), CC[C@]12CN3C[C@](C)(CN(C1)C3c1[nH]c(=O)[nH]c(=O)c1C)C2=O (stereo partly specified) is lower in “Percent Effect” value: 140.1% for the first, 105.1% for the second.

For CC[C@]12CN3C[C@](CC)(CN(C1)C3c1[nH]c(=O)[nH]c(=O)c1C)C2=O (stereo partly specified), the “Percent Effect” value was 112.4%.
